Records with an inconclusive call do not appear. The source made the active and inactive calls. Unless noted, calls follow the shape of the dose curve; as a rule, active = well fitted curve in the direction sought with a large enough effect in the repeat runs; inconclusive = weak or mixed curves; inactive = flat fitted curve, though single readings scatter.
How the values were obtained:
[1] = qHTS assay to test for compound auto fluorescence at 535 nm (green) in HEK293 cells (AID 720680)
[2] = qHTS assay to test for compound auto fluorescence at 460 nm (blue) in HEK293 cell free culture (AID 720681)
Method in brief: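 Compounds were added to cell-free DMEM with 10% FBS and fluorescence read directly. The blue channel used 405 nm excitation and 460 nm emission, with triamterene as the reference fluorophore.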

[3] = qHTS assay to test for compound auto fluorescence at 535 nm (green) in HEK293 cell free culture (AID 720682)
Method in brief: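 Measurement is a direct plate read of green fluorescence (485 nm in, 535 nm out) after compound addition to serum-supplemented DMEM lacking cells, with fluorescein used to express intensities.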

[4] = qHTS assay to test for compound auto fluorescence at 590 nm (red) in HEK293 cell free culture (AID 720683)
Method in brief: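 Cell-free wells of DMEM with 10% FBS received compound, and intrinsic fluorescence was read at excitation/emission 540/590 nm. Values expressed as equivalence to Rose Bengal sodium.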

[5] = qHTS assay to test for compound auto fluorescence at 590 nm (red) in HepG2 cell free culture (AID 720684)
Method in brief: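 Compounds are added to culture medium (MEM, 10% FBS) lacking cells, then fluorescence is read at excitation 540 nm, emission 590 nm, with Rose Bengal sodium as the equivalency standard.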

[6] = qHTS assay to test for compound auto fluorescence at 460 nm (blue) in HepG2 cell free culture (AID 720685)
Method in brief: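 Compound (23 nL) or DMSO pinned into cell-free MEM with 10% FBS; blue fluorescence read at 405/460 nm excitation/emission, expressed as auto-fluorescence equivalency to triamterene.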

[7] = qHTS assay to test for compound auto fluorescence at 535 nm (green) in HepG2 cell free culture (AID 720686)
[8] = qHTS assay to test for compound auto fluorescence at 460 nm (blue) in HepG2 cells (AID 720687)
Method in brief: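 HepG2 cells in MEM with 10% FBS, attached overnight at 37 C, were exposed to compound or DMSO for 1 hr at 37 C, 5% CO2. Blue fluorescence was read at 405/460 nm, with triamterene as reference fluorophore.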

[9] = target: Glucocorticoid receptor (Homo sapiens) (UniProt P04150); assay: qHTS assay to identify small molecule agonists of the glucocorticoid receptor (GR) signaling pathway (AID 720691; active = well fitted activation curve with a large enough effect in the signal ratio in the repeat runs, not every such curve was filed as active; the % refers to the signal ratio)
Method in brief: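 Beta-lactamase reporter activity, read as fluorescence intensity, was measured in GR-bla HeLa cells exposed to compounds for 18 h at 37 C and then loaded with LiveBLAzer B/G FRET substrate for 2 h at room temperature.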
% is scaled to controls: 0 for no effect and ±100 for the full control effect.

Chain of Glucocorticoid receptor (Homo sapiens) (P04150 whole entry, looked up): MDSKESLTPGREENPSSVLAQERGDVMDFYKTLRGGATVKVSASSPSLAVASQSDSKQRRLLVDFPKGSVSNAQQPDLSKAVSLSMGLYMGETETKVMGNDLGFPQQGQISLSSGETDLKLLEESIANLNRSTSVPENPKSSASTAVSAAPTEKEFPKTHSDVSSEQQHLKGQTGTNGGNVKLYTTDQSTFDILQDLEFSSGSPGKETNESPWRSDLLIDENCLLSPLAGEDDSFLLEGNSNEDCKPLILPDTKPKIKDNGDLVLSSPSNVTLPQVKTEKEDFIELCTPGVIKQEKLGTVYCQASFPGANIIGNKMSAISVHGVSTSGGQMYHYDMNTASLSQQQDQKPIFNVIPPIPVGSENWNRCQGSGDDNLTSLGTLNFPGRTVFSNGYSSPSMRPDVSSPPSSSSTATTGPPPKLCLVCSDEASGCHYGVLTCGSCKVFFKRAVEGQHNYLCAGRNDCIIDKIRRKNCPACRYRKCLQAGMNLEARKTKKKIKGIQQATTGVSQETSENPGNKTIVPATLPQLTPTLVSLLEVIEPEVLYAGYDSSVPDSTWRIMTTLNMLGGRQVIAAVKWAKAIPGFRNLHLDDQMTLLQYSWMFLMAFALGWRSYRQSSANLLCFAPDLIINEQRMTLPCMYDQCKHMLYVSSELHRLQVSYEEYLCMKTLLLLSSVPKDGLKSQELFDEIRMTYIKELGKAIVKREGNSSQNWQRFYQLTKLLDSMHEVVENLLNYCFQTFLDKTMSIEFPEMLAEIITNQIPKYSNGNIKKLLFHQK

CCCC(=O)OC(=O)CCC
inactive: outcome [1] | Potency [2] | outcome [3] | outcome [4] | outcome [5] | Potency [6] | outcome [7] | Potency [8]

SCCc1cnccn1
inactive: outcome [1] | Potency [2] | outcome [3] | outcome [4] | outcome [5] | Potency [6] | outcome [7] | Potency [8] | Potency [9]

CCN(CC)CCOc1ccccc1C(=O)CCc1ccccc1
inactive: outcome [1] | Potency [2] | outcome [3] | outcome [4] | outcome [5]

CCCCCCCCCCCCCOC(=O)CCSCCC(=O)OCCCCCCCCCCCCC
inactive: fluorescence, % of fluorescein [1] -0.0169% [at 18.6 µM] | fluorescence, % of fluorescent control [2] -0.0348% [at 18.6 µM] | activity change [3] 0.0335% [at 18.6 µM] | fluorescence, % of fluorescent control [4] 0.0989% [at 18.6 µM] | fluorescence, % of Rose Bengal [5] -0.0106% [at 18.6 µM] | fluorescence, % of fluorescent control [6] -0.0714% [at 18.6 µM] | fluorescence, % of fluorescein control [7] -0.0124% [at 18.6 µM] | fluorescence, % of fluorescent control [8] -0.106% [at 18.6 µM]

CC(C)(O)CCc1ccccc1
inactive: outcome [1] | Potency [2] | outcome [3] | outcome [4] | outcome [5] | Potency [6] | outcome [7] | Potency [8] | Potency [9]

COc1ccc(/C=C/C(=O)c2ccc(OC)cc2OC)cc1
inactive: outcome [1] | Potency [2] | outcome [3] | outcome [4] | outcome [5] | Potency [6] | outcome [7] | Potency [8] | Potency [9]

CC(CO)(CO)C(=O)O
inactive: outcome [1] | Potency [2] | outcome [3] | outcome [4] | outcome [5] | Potency [6] | outcome [7] | Potency [8]

C/C(C=O)=C\c1ccccc1
inactive: outcome [1] | Potency [2] | outcome [3] | outcome [4] | outcome [5] | Potency [6] | outcome [7] | Potency [8]

O=C1c2ccccc2C(=O)c2c(O)ccc(O)c21
inactive: outcome [1] | Potency [2] | outcome [3] | outcome [4] | outcome [5] | Potency [6] | outcome [7] | Potency [8] | Potency [9]

CCN(CC)CCNC(=O)c1cc(Cl)c(N)cc1OC
inactive: outcome [1] | Potency [2] | outcome [3] | outcome [4] | outcome [5] | Potency [6] | outcome [7] | Potency [8]

O=C(O)CO
inactive: outcome [1] | Potency [2] | outcome [3] | outcome [4] | outcome [5] | Potency [6] | outcome [7] | Potency [8]

CCCCCCC(CO)CCCC (stereo not given)
inactive: outcome [1] | Potency [2] | outcome [3] | outcome [4] | outcome [5] | Potency [6] | outcome [7] | Potency [8] | Potency [9]

CC(C)(C)CCCCCCOC(=O)c1ccccc1C(=O)OCCCCCCC(C)(C)C
inactive: outcome [1] | Potency [2] | outcome [3] | outcome [4] | outcome [5] | Potency [6] | outcome [7] | Potency [8] | Potency [9]

COC(C)(C)OC
inactive: outcome [1] | Potency [2] | outcome [3] | outcome [4] | outcome [5] | Potency [6] | outcome [7] | Potency [8]

CC[C@H]1OC(=O)[C@H](C)[C@@H](O[C@H]2C[C@@](C)(OC)[C@@H](O)[C@H](C)O2)[C@H](C)[C@@H](O[C@@H]2O[C@H](C)C[C@H](N(C)C)[C@H]2O)[C@](C)(O)C[C@@H](C)C(=O)[C@H](C)[C@@H](O)[C@]1(C)O
inactive: outcome [1] | Potency [2] | outcome [3] | outcome [4] | outcome [5] | Potency [6] | outcome [7] | Potency [8]

Cc1ccc2c(c1[N+](=O)[O-])C(=O)c1ccccc1C2=O
inactive: outcome [1] | Potency [2] | outcome [3] | outcome [4] | outcome [5] | Potency [6]

CCCCCCCCCCCCCC(=O)OCC(O)CO (stereo not given)
inactive: outcome [1] | Potency [2] | outcome [3] | outcome [4] | outcome [5] | Potency [6] | outcome [7] | Potency [8] | Potency [9]

Cc1ccc2nc(N)[nH]c(=O)c2c1Sc1ccncc1
inactive: outcome [1] | Potency [2] | outcome [3] | outcome [4] | outcome [5] | Potency [6] | outcome [7] | Potency [8]

COc1ccc(C)cc1
inactive: outcome [1] | Potency [2] | outcome [3] | outcome [4] | outcome [5] | Potency [6] | outcome [7] | Potency [8] | Potency [9]

CCCCC(CC)COS(=O)(=O)O (stereo not given)
inactive: outcome [1] | Potency [2] | outcome [3] | outcome [4] | outcome [5] | Potency [6] | outcome [7] | Potency [8]

CCC1CCC(CCC(=O)O)C1 (stereo not given)
inactive: outcome [1] | Potency [2] | outcome [3] | outcome [4] | outcome [5] | Potency [6] | outcome [7] | Potency [8] | Potency [9]

CC[C@@H](CO)NCCN[C@@H](CC)CO
inactive: fluorescence, % of fluorescein [1] -0.0101% [at 18.6 µM] | fluorescence, % of fluorescent control [2] 0.0181% [at 18.6 µM] | activity change [3] 0.014% [at 18.6 µM] | fluorescence, % of fluorescent control [4] 0.0179% [at 18.6 µM] | fluorescence, % of Rose Bengal [5] 0.0051% [at 18.6 µM] | fluorescence, % of fluorescent control [6] 0.0488% [at 18.6 µM] | fluorescence, % of fluorescein control [7] 0.0013% [at 18.6 µM] | fluorescence, % of fluorescent control [8] -0.0204% [at 18.6 µM]

— PubChem BioAssay (Tox21)
